# Pf Dd2 growth = blocks in vitro growth of P. falciparum Dd2. Potency, µM (top dose mostly 28.9 µM), for inactives: at the highest dose activity, negative = inhibition, most hits filed as inhibitors. actives 4.3% (n = 120,000). P. falciparum Dd2 growth, SYBR Green, 72 h. AID 1347417; active = well fitted inhibition curve with a large enough effect;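 also: plate controls were DMSO vehicle for no effect and reference drug for full effect; nearly all actives have a fitted effect of over 65% in size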
#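 Infected erythrocytes (Dd2, 0.3% parasitemia, 2.5% hematocrit final) are added to compound in RPMI-1640/Albumax II medium, grown 72 h at 37C in low oxygen, then lysed with saponin/Triton-X containing SYBR Green and read by fluorescence.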
# * hit, by the source's call; i = inactive; [ ] = another dose, or the depositor's remark. The entries come from a sample that favours hits as a whole. Potency is read from the fitted curve at half-maximal effect.
SMILES,Pf Dd2 growth
CCN(CC)Cc1cnc2c(C(=O)N3CCC(C(N)=O)CC3)cnn2c1,-9%
CCc1ccc(-c2cn3c(n2)sc2cc(C(=O)NC4CCCCCC4)ccc23)cc1,8%
Cn1c(SCC(=O)Nc2nc3ccccc3s2)ncc(C(=O)Nc2ccc(F)cc2)c1=O,24%
CCOc1ccc(C2c3c(-c4cc(C)ccc4O)n[nH]c3C(=O)N2Cc2cccnc2)cc1OCC (stereo not drawn),11µM*
CCCc1ccc2oc(C(=O)NCCc3nncn3CC)c(C)c2c1,-21%
COc1cccc(NC(=O)CC2Nc3cc(C)c(C)cc3NC2=O)c1 (stereo not drawn),2.2µM*
COc1ccc(-c2ccc3c(c2)C(=O)N2CCN(C(=O)COCC(=O)O)C[C@@H]2C(=O)N3)c(OC)c1,16%
COc1cccc(-c2ccc3c(N)c(C(=O)Nc4ccc(Cl)cc4F)sc3n2)c1,23%
Cc1nsc(NC(=O)NC(C)c2ccc(Cl)cc2)n1 (stereo not drawn),-1%
COc1ccc(C(=O)N2CCC3(CC2)CN[S+](=O)([O-])c2cccnc2O3)cc1,41%
CCC(c1cccs1)N1C(=O)[C@H]2CNC[C@H]2C1=O (stereo partly drawn),-16%
COc1ccc(-c2noc([C@@H](C)NS(=O)(=O)CC(C)C)c2C(=O)O)cc1,20%[44.1 µM]
Cc1cccc(CN2CCNc3cc(Nc4cccnc4)ncc3C2)c1,5.6µM*
CCOC(=O)N1CCC(NC(=O)c2cnn(-c3ccccc3)c2C2CCN(C(=O)OC(C)(C)C)CC2)CC1,-20%
CCCCn1c(COc2cccc(OC)c2)nc2ccccc21,-13%
CC1(C)CN(C(=O)c2csc(Cc3ccccc3)n2)CC1(C)O (stereo not drawn),6%
COC[C@@H]1CN(Cc2ccc3c(c2)CCO3)C[C@H]1C(=O)N(C)C,-6%
CC[C@@H](NC(=O)c1cc(S(N)(=O)=O)ccc1C)C1CC(O)C1 (stereo partly drawn),-8%
CCCN(C)c1nccnc1OC1CCN(C(=O)C2CCOCC2)C1 (stereo not drawn),13%
O=[S+]1([O-])NC2(CCN(Cc3ccc(C(F)(F)F)cc3)CC2)CNc2ccccc21,11µM*
OC(COc1ccccc1CNCCc1ccccc1)CN1CCSCC1 (stereo not drawn),1.6µM*
COc1ccc(CCCn2ccnc2-c2cn(C3CCNCC3)nn2)cc1,-7%
CNC(=O)[C@@H](c1ccc(OC)cc1)N1CCC[C@H]1C(=O)NCC1CCCCC1,i
O=c1[nH]c(C2CCN(Cc3cccs3)CC2)nc2ccc(F)cc12,-6%
CCN1c2cc(C(=O)NC3CCCC3)ccc2C(=O)N2CCCCC21 (stereo not drawn),-10%
SMILES,Pf Dd2 growth
O=C(NCCOc1ccccc1)c1cnc2n1CCN(Cc1ccccc1O)CC2,1%[44.1 µM]
CSCC(=O)N1CCCC(CCc2cccc(F)c2)C1 (stereo not drawn),-20%
CNC(=O)[C@@H]1CN(C(=O)CCc2cccc(OC)c2)C[C@H]1CO,4%
O=C(Nc1cccc(-c2nnc3n2CCCC3)c1)Nc1ccccc1F,8%
O=C(c1ccccc1F)N1CCC(n2cc(-c3nc(C4CC4)no3)nn2)C1 (stereo not drawn),-7%
Cn1cnnc1C1CCN(C(=O)C2CCCN(C(N)=O)C2)CC1 (stereo not drawn),5%
C=CCN(C)C(=O)C[C@@H]1c2nc(NC(=O)c3cccs3)sc2C[C@@H]2[C@](C)(CO)[C@H](O)CC[C@]21C,11µM*
Cc1ccc(CN2CC[C@H](c3nc4ccc(C(F)(F)F)cc4[nH]3)C2)cc1,11µM*
O=C(CC1CCOC2(CCN(S(=O)(=O)Cc3ccccc3)CC2)C1)N1CCCC1 (stereo not drawn),i
O=C(O)C1=NOC2CN(C(=O)c3ccc(C(F)(F)F)cc3)CC12 (stereo not drawn),14%
CCn1c(C)c(C)c2cc(C(=O)NCCCN3CCCCC3)ccc21,i
COc1ccc(Cn2c(C3CCN(C(=O)c4cc(F)ccc4F)CC3)n[nH]c2=O)cc1,-15%
CC(C)CN1C(=O)c2ccccc2C(C(=O)N2CCSCC2)C12CCCC2 (stereo not drawn),-15%
CC(C)C[C@@H]1N[C@H](C(=O)NCc2ccccc2)Cc2cn(Cc3cccnc3)c3cccc1c23,-7%
COc1cccc([S+](=O)([O-])N2CCCC3(COc4ccccc4C(=O)N3)C2)c1 (stereo not drawn),-20%
O=C(Cn1ccn2nc3c(c2c1=O)CCCCC3)Nc1ccc2c(c1)OCO2,23%
Cc1ccccc1-c1nnc(CN2CCN(c3cc(Cl)ccc3C)CC2)o1,-10%
COc1ccc2c(c1)CCc1c(C(=O)Nc3cnn(Cc4ccc(Cl)cc4Cl)c3)noc1-2,7.9µM*
COc1ccc(-c2cnc(NC(=O)Cc3ccccc3)c3c2CCO3)cn1,17%[44.1 µM]
CN(c1cc(=O)c2ccnc(-c3ccc(O)c(F)c3)c2o1)C1CCOCC1,-23%[44.1 µM]
COc1ccc(CNC(=O)C[C@@H]2c3nc(NC(=O)c4c(F)cccc4F)sc3C[C@@H]3[C@](C)(CO)[C@H](O)CC[C@]32C)cc1,7.9µM*
